Hits are enriched below; roughly 7.4% of the tested compounds scored in any of these assays.
NOMO-1 viab: NOMO-1 AML cell viability reduction, primary screen, STK33 inhibitor project, CellTiter-Glo luminescence | NOMO-1 AML viability, 72 h | inhibition, % (test concentration not listed) | 7.5% of 37,000 active | AID 2330, 2010; in the data active means inhibition above about 80%; inconclusive means no clear call, values can overlap the other calls
PD-1 reversal: activators reversing PD-1 mediated T-cell inhibition, primary screen, luminescence, primary human CD4 T cells, PD-L1 beads; CellTiter-Glo 96 h; AID 2316, 2010; 29,000 tested, under 10 active; activation, % (concentration not given with the values); call rule not given here;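 further: 0% = median vehicle wells and 100% = positive control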
MITF inh: inhibitors of MITF, primary screen, MITF inhibitor project, cell-based, luminescence; TRPM1 promoter luciferase, 24 h; inhibition, % (test concentration not listed); 0.28% of 37,000 active; in the data active means inhibition above about 85%; inconclusive means no clear call, values can overlap the other calls; inactive means below about 68%;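 further: human melanocyte line stably carrying TRPM1 promoter luciferase reporter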
YB-1 expr inh: inhibitors of YB-1 gene expression, primary screen, cell-based, fluorescence; U2OS, qRT-PCR YB-1 vs CDIP delta delta Cp, 16 h; active compounds read high; zero = DMSO, each unit about twofold; delta delta Cp (YB-1 minus CDIP) (concentration not given with the values); 0.37% of 30,000 active;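 active means delta delta Cp rounded down to an integer at or above 3, about 3 SD of DMSO wells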;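 further: higher means less YB-1 transcript or more CDIP transcript relative to DMSO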
Shh pathway inh: Hedgehog pathway signaling inhibitors, primary screen, luminescence, Shh-LIGHT2 cells, Gli-luciferase | Shh-LIGHT2 Gli-luciferase reporter, 30 h | inhibition, % (test concentration not listed) | 2.1% of 22,000 active;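 active means mean inhibition across valid replicates above about 65%, limit read from the data; inconclusive means mean under the limit, yet half or more replicates past it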;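 further: pathway switched on by Shh-conditioned medium diluted 1 in 25 in low serum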
* hit, by the source's call; ? = inconclusive; / = no result given.

SMILES	NOMO-1 viab	PD-1 reversal	MITF inh	YB-1 expr inh	Shh pathway inh
Cc1ccc(S(=O)(=O)N(C)C[C@H]2Oc3ccc(NC(=O)Cc4ccccc4)cc3CC(=O)N([C@@H](C)CO)C[C@H]2C)cc1	20	-1	2	0.27	1
C[C@H](CO)N1C[C@H](C)[C@@H](CN(C)Cc2ccc(Oc3ccccc3)cc2)Oc2ccc(NC(=O)Cc3cn(C)c4ccccc34)cc2C1=O	41	-4	27	0.26	/
O=C(CC1(O)C(=O)Nc2ccc(F)cc21)c1ccco1 (centres undefined)	38	1	28	/	/
C[C@@H]1CN([C@H](C)CO)C(=O)c2cccc(NC(=O)Nc3ccc(C(F)(F)F)cc3)c2O[C@@H]1CN(C)C(=O)Nc1ccc2c(c1)OCO2	112*	-3	10	0.35	-12
C[C@@H]1CN([C@@H](C)CO)C(=O)c2cccc(NC(=O)Nc3ccc(C(F)(F)F)cc3)c2O[C@H]1CN(C)Cc1ccc(-c2ccccc2)cc1	77	-1	31	0.023	4
C[C@@H]1CN([C@H](C)CO)C(=O)c2cccc(NC(=O)Nc3ccccc3)c2O[C@@H]1CN(C)Cc1ccc(C(=O)Nc2ccccc2N)cc1	128*	-5	13	-0.8	/
C[C@@H]1CN([C@H](C)CO)C(=O)c2cc(NC(=O)Nc3ccc(C(F)(F)F)cc3)ccc2O[C@@H]1CN(C)Cc1ccc(C(=O)Nc2ccccc2N)cc1	102*	-2	-22	-0.18	/
C#Cc1cccc(Nc2ncnc3cc(OC)c(OC)cc23)c1	96*	1	71	0.16	28
CCCCC/C=C\C/C=C\C/C=C\C/C=C\CCCCCC(=O)O	19	/	-6	-0.062	-10
Cc1ccc(S(=O)(=O)Nc2ccc3c(c2)C(=O)N([C@H](C)CO)C[C@H](C)[C@H](CN(C)Cc2ccc(Cl)c(Cl)c2)OCCCC[C@@H](C)O3)cc1	111*	-12	80	-0.43	-18
CCCCCCC/C=C/C(=O)CCc1ccc(O)c(OC)c1	116*	0	5	0.27	-3
O=C(c1ccc(F)cc1)n1nc(-c2ccc(Cl)cc2)nc1NCc1ccco1	104*	0	-82	/	/
COc1ccc(CCN2C(=O)CSC2=NC2CC2)cc1OC	-14	0	-23	0.43	/
Cc1ccc(S(=O)(=O)N(C)C[C@H]2Oc3c(NC(=O)Nc4ccc(C(F)(F)F)cc4)cccc3C(=O)N([C@@H](C)CO)C[C@H]2C)cc1	119*	-7	78	-0.21	-24
C[C@@H]1CN([C@@H](C)CO)C(=O)c2cccc(NC(=O)c3ccncc3)c2O[C@@H]1CN(C)Cc1ccc(C(=O)Nc2ccccc2N)cc1	128*	-1	0	-0.44	/
COc1ccc(NC(=O)Nc2ccc3c(c2)C(=O)N([C@H](C)CO)C[C@@H](C)[C@@H](CN(C)Cc2ccncc2)O3)cc1	7	0	-11	-0.25	0
O=C(Nc1ccccc1)c1cc(S(=O)(=O)Nc2cccnc2)cs1	22	2	22	/	/
COc1ccc(NC(=O)Nc2cccc3c2O[C@H](CN(C)Cc2ccc(Cl)c(Cl)c2)[C@@H](C)CN([C@@H](C)CO)C3=O)cc1	91*	/	2	-0.2	4
CC1(C)CC[C@]2(C(=O)O)CC[C@]3(C)C(=CCC4[C@@]5(C)CC[C@H](O[C@@H]6O[C@H](C(=O)O)[C@@H](O[C@@H]7O[C@H](CO)[C@@H](O)[C@H](O)[C@H]7O)[C@H](O)[C@H]6O[C@@H]6O[C@H](CO)[C@@H](O)[C@H](O)[C@H]6O)C(C)(C)C5CC[C@]43C)C2C1 (some centres undefined)	54	-1	0	-0.24	16
C[C@@H]1CN([C@H](C)CO)C(=O)Cc2cc(NC(=O)c3ccncc3)ccc2O[C@@H]1CN(C)S(=O)(=O)c1ccc(F)cc1	-8	1	-5	-0.31	5
C[C@H](CO)N1C[C@H](C)[C@@H](CN(C)Cc2ccc(C(=O)Nc3ccccc3N)cc2)Oc2c(NC(=O)Nc3ccc(F)cc3)cccc2C1=O	125*	-1	-19	0.064	/
C[C@H]1CN([C@@H](C)CO)C(=O)c2cc(NC(=O)Cc3ccccc3)ccc2O[C@@H]1CN(C)Cc1ccc2c(c1)OCO2	10	-1	-2	0.52	-7
COc1ccc2c(=O)cc(-c3ccccc3)oc2c1	22	1	-109	-0.14	-41

High-throughput results deposited in PubChem BioAssay by Broad Institute.
